# Source: the OligoGym collection
# Molecular target: SULT1A2
# Experiment: pooled miR-30 sensor sort-seq; sequence = guide strand
# Settings: shRNA
# Also: reference of the scale not given here.
row,Sequence,sensor-assay potency score (higher = more potent)
1,TCTTGCACGTGCTGGTACCAGG,-1.6
2,TGAGGTCCACAGTCTCCTCTGG,-0.796
3,TTTTTCAGAGTCTCCATCCCTG,-0.0359
4,TGGTCCATGAACTCCCGGCGGA,-1.53
5,TCCAGCCATGAACTTCTCCAGG,-1.76
6,ATGAGGTCCACAGTCTCCTCTG,-1
7,TAGGAAACCGCCACATCCTTTG,-0.928
8,TGGGACTTTGAACTCAAGGAAG,-1.59
9,ACCCATAGGACACTTCTCCAGC,-2.4
10,TTTATTCTGGAGCCTCTTGGTC,-0.833

# Molecular target: SULT6B1
# Experiment: as above
# Settings: shRNA
row,Sequence,sensor-assay potency score (higher = more potent)
1,TACTGCTGTATCTTTAGGGTTT,-0.446
2,TAATTCACTGACAATGTGGAGA,-0.0659
3,TAATATGAACTTAACATTGTCG,0.349
4,TATAATATGAACTTAACATTGT,-0.395
5,TGAACTTAACATTGTCGCCATC,-1.22
6,TGGAATATCGGGGACATCGTTG,-1.15
7,TATGAACTTAACATTGTCGCCA,0.543
8,TATTAATTCACTGACAATGTGG,-0.366
9,TGTCCTTTCATGAACTGTCTGA,0.266
10,TATTCTCGAAGATAGACCCAGG,-0.373
11,TAATTTGTCATAGTGGAGGTGA,0.271
12,TTATTCTCGAAGATAGACCCAG,-0.349

# Molecular target: SUN1
# Experiment: as above
# Settings: shRNA
row,Sequence,sensor-assay potency score (higher = more potent)
1,TTGTTTGTGCTTCTGCGCTGTT,-0.561
2,TAGAATAAACTCTCGACACGGG,-0.0133
3,TTCTTCAGGGAGACAGCGCTGC,-0.739
4,TTGGAAAGCTGTGTCGTCGGGT,0.562
5,TTTTGGTTTCGTAAGTTTCAGA,-0.848
6,TTTGTTGTTCTGGCCGCTCGGT,-0.815
7,TTCAGGGAGACAGCGCTGCTGG,-1.01
8,TTTGTTTGTGCTTCTGCGCTGT,0.665
9,TCGAGTCACAGCATCCTGCAGG,-0.812
10,TTGTTGTTCTGGCCGCTCGGTT,-1.37
11,TTTTCTAATCCATAGACGGCGA,-0.893

# Molecular target: SURF1
# Experiment: as above
# Settings: shRNA
row,Sequence,sensor-assay potency score (higher = more potent)
1,TTCAGGATTCACTTTCTTCCTG,-0.13
2,TTTCTTAAACCACAGGTAGGAT,-0.803
3,TTAAACCACAGGTAGGATGTAG,-0.235
4,TACCAGTAGCACATGATCCAGC,-0.00567
5,TCTGTCAGCCTCACCATCCCAA,-0.843
6,TCAGCTTCCACTTCCGACGCTG,0.863
7,TTCCAGGTCTCGATAATGCCAG,-0.863
